CR mimetic SO: yeast age-related superoxide inhibition as caloric restriction mimetic. S. cerevisiae aged cells, superoxide DHE fluorescence; stronger effect = lower value. superoxide response (% of plate mean), % at 10 µM. actives 0.18% (n = 330,000). AID 2690;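 active = superoxide response under a set limit, about three screen SD below normal, cut at about 65% in these data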;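 note: yeast aged for seven days with compound at 30 °C before DHE staining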
SKKanGAS inh: SKKanGAS growth inhibition; S. pyogenes SKKanGAS, kanamycin growth, BacTiter-Glo, 6 h; inhibition, % at 7.5 µM; actives 1.3% (n = 300,000); AID 1662;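 active = mean replicate score, as percent of positive control median, at least 50; inconclusive = mean below 50 but one replicate at or above 50; inactive = mean and every replicate below 50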;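 note: strain carries kanamycin resistance gene driven by streptokinase promoter and grows in 40 µg/ml kanamycin; loss of luminescence reflects streptokinase promoter inhibition or plain growth inhibition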
PolyA inhibitor: blocks polyadenylation in yeast reporter cells; activity score, % at 12 µM; actives 0.02% (n = 300,000); S. cerevisiae SKY197-pL101 polyadenylation reporter, beta-gal luminescence; efflux-impaired pdr1/pdr3 knockout yeast; score 100 = 6 SD above DMSO;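 active = lowest replicate activity score at least 50, where 100 means six control SD above control mean; inconclusive = lowest score under 50 but half or more replicates reach 50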;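 note: yeast exposed to compound for 9 h at 30 °C; higher score means more reporter readthrough which indicates perturbed polyadenylation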
Platelet DG rel: modulates dense granule release in human platelets | human platelet-rich plasma, SFLLRN dense granule ATP release, luminescence | inhibition, %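 (compounds screened at 7.5 µM in platelet-rich plasma)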 | actives 0.22% (n = 300,000) | AID 1663;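 active = mean replicate score, as percent of positive control, at or above 50; inconclusive = mean below 50 but at least one replicate at or above 50; inactive = mean and every replicate below 50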
Calb FLC: affects C. albicans growth with fluconazole; actives 0.57% (n = 300,000); growth inhibition, % (no concentration beside the values); AID 1979; C. albicans CaCi-2 (fluconazole-resistant clinical isolate) + fluconazole, Alamar Blue growth, 48 h;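 active = growth inhibition above about 58% in most replicates, limit read from the data, passing the limit was not always enough; inconclusive = exactly half the replicates above a set limit; inactive = most replicates below a set limit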;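 note: all wells also contain fluconazole at 8 µg/ml as a sub-toxic cotreatment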
Of the large screens only hits and unclear results are named; the others gave an inactive call. Sampled rows, rich in hits. Any-hit rate of the full collection: about 2%.

CC(C)(C)c1csc(NNC(=O)c2ccc(Br)cc2)n1	SKKanGAS inh 61
CSc1nc2nccc(-c3ccc(Oc4ccccc4)cc3)n2n1	none (no result: SKKanGAS inh, PolyA inhibitor, Platelet DG rel, Calb FLC)
c1ccc(CNc2nc(NCc3ccccc3)c3ccccc3n2)cc1	Calb FLC 80
Cc1csc2c(N3CCN(C(=O)NC(C)(C)C)CC3)ncnc12	none
COc1ccc(C(=O)NC(=S)N(C)C2CCCCC2)cc1Br	SKKanGAS inh 73.4
Cc1cc(C)c(OCC(=O)Nc2nc(-c3ccccn3)cs2)c(C)c1	SKKanGAS inh 97
CCc1nnc(NC(=O)c2sc3nc4cc(C)ccc4cc3c2N)s1	SKKanGAS inh 93
CCC(=O)c1ccc(OCC(=O)Nc2nc(-c3cccnc3)cs2)cc1	none
CCCCCCCC[n+]1cccc2c3ccccc3ccc21	Calb FLC 102
COc1cc(/C=N/NS(=O)(=O)c2ccc3ccccc3c2)ccc1OCc1ccc(C(=O)O)cc1	SKKanGAS inh 55
C/C(=N\N=C(/N)SC1CC(=O)N(c2ccc(Cl)c(Cl)c2)C1=O)c1cccs1 (stereo unspecified)	SKKanGAS inh 98, Calb FLC inconclusive
CCOC(=O)c1cn(Cc2cccc(Cl)c2)c2cc(C)nn2c1=O	none
COC(=O)/C(=C\c1ccc([N+](=O)[O-])o1)NC(=O)c1ccccc1	Calb FLC 102
CCOc1ccc(S(=O)(=O)Nc2ccc(C(=O)NCc3ccncc3)cc2)cc1	none (no result: SKKanGAS inh, PolyA inhibitor, Platelet DG rel, Calb FLC)
CCNC(=O)/C=C/c1ccccc1[N+](=O)[O-]	none
NC(=O)c1ccc(Nc2nnc(-c3ccc(O)cc3)c3ccccc23)cc1	Calb FLC 85
O=C(NNC1=C(C(=O)C(F)(F)F)CCC1)c1ccccc1O	SKKanGAS inh 87, Calb FLC inconclusive
COc1ccc(-c2cc(-c3ccccc3)c(C#N)c(S(C)=O)n2)cc1 (stereo unspecified)	none
O=C(c1ccc([N+](=O)[O-])cc1)N(Cc1cccs1)C1CCS(=O)(=O)C1 (stereo unspecified)	none
Cc1cc(C)nc(N/N=C/c2ccccc2OCc2ccc(Br)cc2)n1	none
Cc1cc(C)cc(N(CC(=O)NCCSCc2ccccc2)S(C)(=O)=O)c1	Calb FLC inconclusive
COc1ccc(OC(C)C(=O)NC2CCCCCC2)cc1 (stereo unspecified)	none
CC1Sc2ccc(S(=O)(=O)N3CCC(C(=O)Nc4ccc(Cl)cc4)CC3)cc2NC1=O (stereo unspecified)	none
COc1ccc(CNC(=S)NC2CCCC2)cc1	none
COC(=O)C1(C)NC(c2ccc(O)cc2)C2C(=O)N(c3ccc(C)cc3)C(=O)C21 (stereo unspecified)	none
CSc1nc2nccc(-c3ccc(-c4ccccc4)cc3)n2n1	SKKanGAS inh 72
COC(=O)c1cc(C(=O)N2CCN(c3cccc(C)c3C)CC2)cc([N+](=O)[O-])c1	PolyA inhibitor 103
O=C(Nc1nc2ccccc2[nH]1)c1ccc(F)cc1	none
Cc1ccccc1OCC(=O)Nc1nc(-c2ccncc2)cs1	none (no result: SKKanGAS inh, PolyA inhibitor, Platelet DG rel, Calb FLC)
NC(=O)c1c(NC(=O)c2ccccc2F)sc2c1CCCC2	Calb FLC 81.7
Cc1ccc2c(Cl)cc(Cl)c(OCC(=O)NC(C)(C)C)c2n1	SKKanGAS inh 49.9
CC1(C)NC(=O)N(CC(=O)OCC(=O)Nc2cc(S(=O)(=O)N3CCCCC3)ccc2Cl)C1=O	none
Nc1ncnc2c1ncn2[C@@H]1O[C@H](CNS(=O)(=O)c2cc3ccccc3s2)[C@@H](O)[C@H]1O	none (no result: SKKanGAS inh, PolyA inhibitor, Platelet DG rel, Calb FLC)
CC(=O)c1ccc(OCCCC(=O)Nc2cccc(-c3nn[nH]n3)c2)cc1	none
CCC(C(=O)OCC(=O)Nc1cc(Cl)cc(Cl)c1)c1ccccc1 (stereo unspecified)	SKKanGAS inh 53
Clc1ccc(-c2ccc(/C=N/Nc3cc(N4CCOCC4)nc(N4CCOCC4)n3)o2)cc1	SKKanGAS inh 76
Cc1nn2c([nH]c(=O)c3ccccc32)c1C=O	Calb FLC 83
CCOc1cc(/C=N/NC(=O)c2cccnc2)ccc1OCC(N)=O	Calb FLC 107 (no result: SKKanGAS inh, PolyA inhibitor, Platelet DG rel)
COc1ccc(NC(=S)NNc2ccc([N+](=O)[O-])cc2S(=O)(=O)Nc2ccc(C)cc2C)cc1	SKKanGAS inh 65, Calb FLC inconclusive
COc1ccc(C(=O)Nc2ccccc2C(=O)Nc2cccnc2)cc1	Platelet DG rel 64
CCn1cc(C(=O)O)c(=O)c2cc(F)c(N3CCN(C(=S)Nc4ccc(OC)cc4)CC3)cc21	SKKanGAS inh 68
COc1ccc(OCCCC(=O)Nc2nc(-c3ccccn3)cs2)cc1	SKKanGAS inh 73
COc1ccc(C)cc1NC(=O)CN1CCN(S(=O)(=O)c2ccc3ccccc3c2)CC1	none (no result: SKKanGAS inh, PolyA inhibitor, Platelet DG rel, Calb FLC)
Cc1ccc(C)c(C(=O)C(C)Sc2nc3nn(-c4ccccc4)c(=O)c-3c3n2CCCCC3)c1 (stereo unspecified)	none
CC(C)=CCC/C(C)=C/Cc1c(O)ccc(C(=O)/C=C/c2ccc(O)cc2)c1O	SKKanGAS inh 105.6 (no result: CR mimetic SO)
COc1ccc(Oc2cn[nH]c2-c2ccc(OCC(=O)NN)cc2O)cc1	SKKanGAS inh 87.5
CN1CCN(CC(=O)Nc2sc3c(c2C(=O)Nc2ccccc2)CCCC3)CC1	none
Clc1nnc(N/N=C/c2ccccc2)c2ccccc12	none
Oc1c(N=Nc2ccccc2)sc2ccccc12	Platelet DG rel 56
O=C(CN1CC(c2ccccc2)CC1=O)N/N=C/c1cc(Br)ccc1O (stereo unspecified)	SKKanGAS inh 79
Cc1ccc(S(=O)(=O)NCCC(=O)NCCc2ccc(S(N)(=O)=O)cc2)cc1C	none (no result: SKKanGAS inh, PolyA inhibitor, Platelet DG rel, Calb FLC)
Cc1ccc(Nc2c(-c3ccccn3)nc3ccc(C)cn23)cc1	SKKanGAS inh 97, Calb FLC inconclusive
CCCCCCCC(=O)NNC(=O)Cc1ccccc1	none
COc1cnc(-c2ccccn2)[nH]c1=O	none
c1cnc2ccc3ncccc3c2c1	none
Cc1occc1C(=O)N1CCN(C(c2ccccc2)c2ccccc2)CC1	Calb FLC inconclusive
Nc1ccc(N=Nc2ccccc2O)c(N)c1	none
O=C1N/C(=C\c2ccc(O)cc2)C(=O)c2ccccc21	Platelet DG rel 80
COc1ccc(Oc2nc(-c3cccnc3)nc3ccccc23)cc1	none
CSc1nc(N)n2nc(-c3ccc(Cl)cc3)cc2n1	Platelet DG rel 67
Nc1nc(F)nc2c1ncn2[C@@H]1O[C@H](CO)[C@@H](O)[C@H]1O	Platelet DG rel 77.3 (no result: Calb FLC)
CC1(C)C=Cc2c(c3c(c4c(=O)c(-c5ccc(O)cc5)coc24)OC(C)(C)CC3)O1	none
Cc1ccc(NS(=O)(=O)c2cc([N+](=O)[O-])ccc2NNC(=S)Nc2cccc(Cl)c2)c(C)c1	SKKanGAS inh 88
COc1ccc(-c2nn(-c3ccccc3)cc2/C=C/C(=O)N2CCN(c3ccccn3)CC2)cc1	SKKanGAS inh 60
CN(C)c1ccc(/C=N/n2c(C3CCCCC3)n[nH]c2=S)cc1	none
O=C(CSc1cccc[n+]1[O-])CSc1cccc[n+]1[O-]	Calb FLC 73
O=C(N/N=C/c1ccc([N+](=O)[O-])o1)c1cc(-c2cccc(Br)c2)nc2ccccc12	SKKanGAS inh 98 (no result: Platelet DG rel)
O=C(Nc1nnc(-c2ccc(Cl)cc2)o1)c1nc2ccccc2s1	SKKanGAS inh 94
NS(=O)(=O)c1cccc(NC(=O)CCN2C(=O)C3CCCCC3C2=O)c1 (stereo unspecified)	none (no result: SKKanGAS inh, PolyA inhibitor, Platelet DG rel, Calb FLC)
COc1cc(OC)cc(C(=O)Nc2nc3ccccc3[nH]2)c1	SKKanGAS inh 59
Cc1nc2ccc(C(=O)N3c4ccccc4CC3C)cc2s1 (stereo unspecified)	Calb FLC 116.2
COc1cc(N/N=C/c2ccc(N(C)C)cc2)ncn1	Platelet DG rel 57
CC(/C=C/C=C/c1ccccc1)=N/NC(=O)c1ccc2c(c1)OCCO2	SKKanGAS inh 61
CC(/C=C/c1ccccc1)=N/NC(=O)c1cccc(Br)c1	SKKanGAS inh 87

High-throughput results (PubChem)
